Bioassay records deposited in PubChem by Fisher Drug Discovery Resource Center.
An excerpt weighted towards active compounds, which were near 0.28% of everything screened.
hcGAS lum: blocks human cGAS activity | recombinant h-cGAS, ATP depletion, Kinase-Glo luminescence | hit rate 0.081% among 290,000 | inhibition, % at 12.5 µM;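 note: 0% = vehicle reaction and 100% = reaction without DNA for no activity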
Target sequence (Q8N884 whole entry, looked up): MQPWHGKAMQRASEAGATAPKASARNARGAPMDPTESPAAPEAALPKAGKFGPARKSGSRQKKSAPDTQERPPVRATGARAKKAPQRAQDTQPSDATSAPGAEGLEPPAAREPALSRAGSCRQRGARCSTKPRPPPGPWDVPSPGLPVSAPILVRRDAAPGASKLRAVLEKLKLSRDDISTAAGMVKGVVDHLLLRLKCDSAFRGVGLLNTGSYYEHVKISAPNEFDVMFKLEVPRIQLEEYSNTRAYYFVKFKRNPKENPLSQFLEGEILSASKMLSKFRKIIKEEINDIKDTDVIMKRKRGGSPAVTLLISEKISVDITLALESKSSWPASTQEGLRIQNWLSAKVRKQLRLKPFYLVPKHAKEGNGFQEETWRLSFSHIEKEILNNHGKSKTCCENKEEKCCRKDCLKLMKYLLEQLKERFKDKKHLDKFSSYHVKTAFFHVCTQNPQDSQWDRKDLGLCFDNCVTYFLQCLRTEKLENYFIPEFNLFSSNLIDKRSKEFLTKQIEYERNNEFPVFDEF
NPYLR7 agonist: mosquito NPYLR7 agonism | HEK293T NPYLR7/Galpha15, GCaMP6s calcium fluorescence | activation, % at 10 µM | hit rate 0.15% among 270,000; in the data active = activation above about 40%;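 note: 0% = vehicle and 100% = reference agonist at the receptor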
mcGAS lum: mouse cGAS inhibition by luminescence; Q8C6L5; recombinant cGAS, Kinase-Glo ATP depletion luminescence; inhibition, % at 12.5 µM; hit rate 0.15% among 160,000; AID 1259399;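 note: 0% = negative control wells and 100% = reference inhibitor with no enzyme activity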
An asterisk follows results filed as active; . = no result shown; ! = a repeat was not active. Cut-off read from the data, not from the text of the source, unless noted: active = inhibition above about 40%; inactive = the rest.

SMILES | hcGAS lum | NPYLR7 agonist | mcGAS lum
COc1cc(OC)cc(C(=O)N2CCN(C(C(=O)Nc3ccc(NC(C)=O)cc3)C3CCCC3)CC2)c1 (stereo unspecified) | -6 | 60* | -5
CN(Cc1cc(-c2ccccc2)on1)C(=O)C1CC2(CCNCC2)CN1 (stereo unspecified) | -9 | 6 | -13
O=C(CCn1c(Cc2c(Cl)cccc2Cl)nc2ccccc21)NCCN1CCCC1 | 46* | . | 0
CCCCN(CC(=O)N1c2ccccc2-n2cccc2C1c1cccc(C)c1)C(=O)Nc1cccc(OC)c1 (stereo unspecified) | -2 | 15 | -3
Cc1[nH]ccc2c1[nH]c1cc(=O)ccc12 | 49*! | -4 | 43*
CCCCCN(CC(=O)N1CCc2sccc2C1c1ccccc1C)S(=O)(=O)c1ccc(F)cc1 (stereo unspecified) | -5 | 39 | -5
COc1cc(C=C(C#N)S(=O)(=O)c2cc(Br)ccc2Br)cc(OC)c1 | -5 | 10 | .
CNC(=O)c1nnc2n1C(c1ccccc1)CN(Cc1cccc(C(F)(F)F)c1)C2 (stereo unspecified) | -6 | 5 | .
CCOC(=O)N1CCc2c(sc(NC(=O)c3ccco3)c2-c2nc3ccccc3s2)C1 | -7 | 2 | .
O=C(CC1CCc2ccccc21)N1CCC2(CCCO2)CC1 (stereo unspecified) | -5 | 7 | -11
Cc1cc(C)cc(-n2nnc3c(=O)n(CC(=O)N4CCCc5ccccc54)cnc32)c1 | -10 | -2 | -9
NC(=O)c1ncn(C2O[C@H](CO)[C@@H](O)[C@H]2O)c1N (stereo partly specified) | -8 | 5 | .
CC1(C)C(=O)NCCN1C(=O)CC(c1cccc(Cl)c1)c1ccccc1O (stereo unspecified) | -11 | 4 | .
O=C1C=CC(=NC(=NS(=O)(=O)c2ccccc2)c2ccccc2)C=C1Cl | -4 | -2 | -3
CCOc1ccc(/C=C2N=C(/C=C/c3ccc(C)cc3)OC\2=O)cc1 | -2 | 0 | .
COc1ccccc1C1c2cccn2CCCN1Cc1ccccc1[N+](=O)[O-] (stereo unspecified) | 81* | 7 | -5
Nc1c2ccccc2nc2ccccc12 (tested in a mixture with another compound) | 55* | -26 | .
COC(=O)Cn1ncc2c(N3CCCCC3CCC(C)C)ncnc21 (stereo unspecified) | -8 | 0 | .
Cc1sc2ncnc(N/N=C\c3ccccc3O)c2c1C | -8 | 6 | .
CN1CCN(N=CC2C(=O)Nc3ccccc32)CC1 (stereo unspecified) | 4 | -12 | .
COc1ccccc1N=c1oc2ccc3ccccc3c2cc1-c1nc2ccccc2[nH]1 | -1 | -3 | .
Brc1ccsc1/C=C/c1cccs1 | -9 | -4 | .
COc1ccc(OCC(=O)NCc2cc(-c3ccc4c(c3)OCO4)on2)cc1 | -12 | 3 | -8
CC(C)Nc1ccc(NS(=O)(=O)NCc2ccccc2)cn1 | -8 | 63* | .
COc1ccc(/C=C2\Oc3c(ccc4c3CN(Cc3ccncc3)CO4)C2=O)cc1 | 1 | 67* | -3
SMILES | hcGAS lum | NPYLR7 agonist | mcGAS lum
O=C(O)C1C2CC3C1C(=O)Oc1ccc(Br)cc1C1c4sc(=O)[nH]c4SC2C13 (stereo unspecified) | -1 | 13 | 41*
O=C(CCC1CCN(C(=O)C2=CCCCC2)CC1)N1CCN(c2ccccc2)CC1 | -7 | 16 | .
COc1ccc(CN2C(=O)c3ccccc3C2=O)cc1F | -1 | 8 | .
CCCc1c(C)nn(-c2ccc(C(=O)NCC(c3ccccc3)c3ccccc3)cc2)c1C | -4 | 0 | -4
COc1ccc(-c2nc(CSc3cc(Cl)ccc3Cl)cs2)cc1OC | -1 | 23 | -3
CCN1CCc2c(sc(NC(=O)COc3ccccc3)c2-c2nc3ccccc3s2)C1 | 2 | 53* | -1
NC(=S)NN=C(C(=O)c1ccccn1)c1ccccn1 | -7 | -3 | .
CCOC(=O)N1CCN(c2ccc(/C=C(\C#N)c3nc4ccccc4[nH]3)o2)CC1 | -7 | 102* | .
CCC(CC)C(=O)Nc1c(C)n(C)n(-c2ccccc2)c1=O | -5 | -1 | -5
O=c1[nH]c(CCl)nc2sc3c(c12)CCN(Cc1ccccc1)C3 | 1 | 45* | .
Nc1c(S(=O)(=O)O)cc(Nc2ccc(Nc3nc(Cl)nc(Nc4ccc(S(=O)(=O)O)cc4)n3)c(S(=O)(=O)O)c2)c2c1C(=O)c1ccccc1C2=O | 35 | 0 | 67*
CCOC(=O)c1cccnc1N1CCC(O)(c2ccc(C)cn2)CC1 | -6 | . | .
Cc1nc2sc(C)c(C)n2c(=O)c1NC(=O)COc1ccccc1F | -7 | 32 | .
Cc1noc(Cl)c1CCC(=O)NC(C)C1CC2CCC1C2 (stereo unspecified) | -5 | -20 | .
COc1ccc(-c2csc(NC(=O)CCl)n2)c(O)c1 | -3 | 6 | 60*
COCCCN(Cc1ccc(C(C)(C)C)cc1)Cc1cccn1Cc1cccc(C)c1 | -10 | 41* | -5
Cc1nccn1CC(C)CNC(=O)N1CCC(C(C)C)CC1 (stereo unspecified) | -12 | 6 | 68*
COc1ccc(N2CCN(C(=O)C3CCCCC3C(=O)Nc3cccc(Oc4ccccc4)c3)CC2)cc1 (stereo unspecified) | -8 | -7 | .
CCOC(=O)c1[nH]c(COC(=O)Cc2ccsc2)c(C(=O)OCC)c1C | -3 | 3 | -4
CCc1ccc2occ(CC(=O)N3C[C@@H]4[C@H](C3)[C@H]3CC[C@@H]4O3)c2c1 | -9 | 16 | -17
Cc1ccc2nc(NC(=O)C3c4ccccc4Oc4ccccc43)sc2c1 | -3 | -4 | -6
CC(=O)Nc1ccc(CN2C(=O)C(C)ON=C2c2ccccn2)cc1 (stereo unspecified) | -4 | 7 | .
COc1ccc(CCN2COc3ccc4c(c3C2)O/C(=C\c2ccncc2)C4=O)cc1 | 0 | 39 | 12
CN(C)C=NC(=O)C(C#N)C1=Nc2ccccc2CC1 (stereo unspecified) | -3 | 0 | .
CN1CCC(=C2c3ccccc3Sc3ccccc32)CC1 | -3 | 54*! | -5
SMILES | hcGAS lum | NPYLR7 agonist | mcGAS lum
O=C1NC(=Nc2ccccn2)SC1Cc1ccccc1Cl (stereo unspecified) | 15 | -8 | -2
Cc1cc(C)cc(-n2c(C)cn3c4c(=O)n(C)c(=O)n(C)c4nc23)c1 | -7 | 6 | -9
Cc1cc(O)c(CN2CCN(CCO)CC2)c2c1C(=O)/C(=C/c1cccs1)O2 | -4 | 28 | -7
O=S(=O)(Nc1cc(Sc2ncn[nH]2)c(O)c2ccccc12)c1ccc(Br)cc1 | -5 | -5 | 44*
CC1(c2ccccc2)CN(C(=O)c2ccncc2F)CCO1 (stereo unspecified) | -7 | 2 | .
Nc1ncn([C@@H]2O[C@H](CO)[C@@H](O)[C@H]2O)c(=O)n1 | 4 | 46*! | -4
CN1CCC(=C2c3ccccc3C=Cc3ccccc32)CC1 | -1 | -5 | -4
C[C@H]1O[C@H](O[C@@H]2[C@@H](O[C@H]3CC[C@@]4(C)C(CC[C@]5(C)C4CC=C4[C@@H]6CC(C)(C)CC[C@]6(C(=O)O)CC[C@]45C)[C@]3(C)CO)OC[C@@H](O)[C@H]2O)[C@@H](O)[C@H](O)[C@@H]1O (stereo partly specified) | 1 | 53* | .
O=C(Cc1cccs1)Nc1ccc(Br)cc1Cl | 3 | 0 | -1
CC(=O)NC(=O)CSc1nnc(Nc2cccc(Cl)c2C)s1 | -7 | 0 | -15
S=c1oc(-c2sc3ccccc3c2Cl)nn1CN1CCOCC1 | 43* | 2 | 24
